Two sequences from article PMC7862700, “An all-to-all approach to the identification of sequence-specific readers for epigenetic DNA modifications on cytosine” can be followed below.

Test in all cases: DAPPL (digital affinity profiling via proximity ligation, sequencing); 10 mM Tris-HCl pH 7.5, 50 mM NaCl, 1 mM DTT, 4% glycerol, room temperature, 30 min; GST-TFs on glutathione beads, 16-mer random dsDNA library, 0.1% formaldehyde crosslink after washing; high values mean tight binding
What all share (conditions): protein: recombinant; tags: N-terminal GST; dsDNA, one strand shown

For one test, the target named is T1, FLI1 (Homo sapiens, UniProt Q01543 1-452).
T1 sequence: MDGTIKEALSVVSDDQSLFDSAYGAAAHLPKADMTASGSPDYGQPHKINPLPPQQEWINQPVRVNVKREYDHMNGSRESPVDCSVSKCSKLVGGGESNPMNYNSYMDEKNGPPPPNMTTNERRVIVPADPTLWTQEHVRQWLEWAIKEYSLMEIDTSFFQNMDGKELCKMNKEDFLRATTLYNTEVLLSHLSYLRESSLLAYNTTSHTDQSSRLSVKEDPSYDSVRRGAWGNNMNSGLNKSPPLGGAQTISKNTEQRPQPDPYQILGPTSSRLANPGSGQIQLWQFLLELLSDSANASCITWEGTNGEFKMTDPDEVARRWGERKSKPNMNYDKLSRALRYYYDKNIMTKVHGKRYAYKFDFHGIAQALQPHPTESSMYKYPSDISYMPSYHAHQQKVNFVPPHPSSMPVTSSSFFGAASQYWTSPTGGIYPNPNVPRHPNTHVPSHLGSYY
In short, it runs like this: (§1)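 Sequencing on an Illumina NextSeq500 followed washing, crosslinking with 0.1% formaldehyde, proximity ligation (BsaI/T4 ligase, 1 h, 37 °C) and PCR amplification of pools that had been incubated for 30 min at room temperature with 200 nmole of a random double-stranded 16-mer DNA library in Tris/NaCl/DTT/glycerol buffer. Each pool held DNA-barcoded human transcription factors, expressed in yeast as GST fusions and captured on glutathione beads, plus a tag-only sample. Binding signal is a hexamer's read frequency for a factor divided by its frequency in the tag-only sample.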

For a further test, the target named is T2, ELK1 (Homo sapiens, UniProt P19419 1-428).
T2 sequence: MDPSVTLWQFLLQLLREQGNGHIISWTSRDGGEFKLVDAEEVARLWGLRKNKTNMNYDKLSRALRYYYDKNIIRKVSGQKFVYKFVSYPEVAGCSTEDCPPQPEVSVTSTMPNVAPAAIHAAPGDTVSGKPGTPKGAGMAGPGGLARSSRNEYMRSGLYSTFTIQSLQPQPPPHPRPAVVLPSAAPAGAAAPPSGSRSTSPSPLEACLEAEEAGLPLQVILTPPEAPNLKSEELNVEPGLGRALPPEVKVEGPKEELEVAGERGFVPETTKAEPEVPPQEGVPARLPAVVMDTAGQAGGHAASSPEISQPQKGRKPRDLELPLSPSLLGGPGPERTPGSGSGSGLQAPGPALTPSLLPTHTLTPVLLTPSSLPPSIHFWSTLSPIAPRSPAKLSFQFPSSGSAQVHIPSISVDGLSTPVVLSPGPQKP
In short, it runs like this:
as §1

For the next test, the target named is T3, GABPA (Homo sapiens, UniProt Q06546 1-454).
T3 sequence: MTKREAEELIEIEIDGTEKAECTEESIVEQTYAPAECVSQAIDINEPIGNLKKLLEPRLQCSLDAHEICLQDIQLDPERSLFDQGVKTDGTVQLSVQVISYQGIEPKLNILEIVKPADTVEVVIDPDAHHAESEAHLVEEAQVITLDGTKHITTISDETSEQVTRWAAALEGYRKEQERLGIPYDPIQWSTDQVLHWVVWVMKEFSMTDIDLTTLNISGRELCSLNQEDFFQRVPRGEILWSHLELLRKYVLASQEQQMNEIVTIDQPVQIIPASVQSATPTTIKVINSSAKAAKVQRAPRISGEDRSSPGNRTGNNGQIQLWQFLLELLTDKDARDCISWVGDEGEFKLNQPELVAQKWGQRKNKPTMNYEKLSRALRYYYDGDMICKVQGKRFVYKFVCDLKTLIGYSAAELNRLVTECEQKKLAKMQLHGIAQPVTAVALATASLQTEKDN
The gist of the method: as §1

The next test has as its target T4, ERG (Homo sapiens, UniProt P11308 1-479).
T4 sequence: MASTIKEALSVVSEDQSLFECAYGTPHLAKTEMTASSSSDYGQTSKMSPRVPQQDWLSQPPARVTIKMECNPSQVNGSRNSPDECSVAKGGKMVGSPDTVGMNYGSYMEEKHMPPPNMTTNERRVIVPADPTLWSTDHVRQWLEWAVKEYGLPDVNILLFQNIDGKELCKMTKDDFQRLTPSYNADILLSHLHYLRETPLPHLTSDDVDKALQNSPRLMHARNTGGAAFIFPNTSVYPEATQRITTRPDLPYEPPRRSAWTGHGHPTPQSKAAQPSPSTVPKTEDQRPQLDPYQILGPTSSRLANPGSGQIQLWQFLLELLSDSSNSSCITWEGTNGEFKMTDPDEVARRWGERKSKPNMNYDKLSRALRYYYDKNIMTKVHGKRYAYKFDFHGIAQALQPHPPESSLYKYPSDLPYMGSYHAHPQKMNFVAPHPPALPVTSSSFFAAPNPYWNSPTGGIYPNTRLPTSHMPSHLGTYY
In short, it runs like this: as §1

The target in the next test is ELF1 (Homo sapiens, UniProt P32519 1-619). The gist of the method: as §1
For a further test, the target named is T5, EHF (Homo sapiens, UniProt Q9NZC4 1-300).
T5 sequence: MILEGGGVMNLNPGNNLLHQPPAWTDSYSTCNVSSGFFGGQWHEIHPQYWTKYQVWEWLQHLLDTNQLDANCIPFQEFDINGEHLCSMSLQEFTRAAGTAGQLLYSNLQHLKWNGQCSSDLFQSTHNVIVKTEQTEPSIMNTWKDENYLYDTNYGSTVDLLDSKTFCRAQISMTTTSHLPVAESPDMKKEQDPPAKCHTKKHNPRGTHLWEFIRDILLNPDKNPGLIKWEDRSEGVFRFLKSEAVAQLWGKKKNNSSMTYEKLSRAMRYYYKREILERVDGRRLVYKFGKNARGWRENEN
In short, it runs like this:
as §1

The target in a further test is SPI1 (Homo sapiens, UniProt P17947 1-270). In short, it runs like this: as §1
Another test deals with SPIB (Homo sapiens, UniProt Q01892 1-262). In short, it runs like this:
as §1

For another test, the target named is T6, ELK3 (Homo sapiens, UniProt P41970 1-407).
T6 sequence: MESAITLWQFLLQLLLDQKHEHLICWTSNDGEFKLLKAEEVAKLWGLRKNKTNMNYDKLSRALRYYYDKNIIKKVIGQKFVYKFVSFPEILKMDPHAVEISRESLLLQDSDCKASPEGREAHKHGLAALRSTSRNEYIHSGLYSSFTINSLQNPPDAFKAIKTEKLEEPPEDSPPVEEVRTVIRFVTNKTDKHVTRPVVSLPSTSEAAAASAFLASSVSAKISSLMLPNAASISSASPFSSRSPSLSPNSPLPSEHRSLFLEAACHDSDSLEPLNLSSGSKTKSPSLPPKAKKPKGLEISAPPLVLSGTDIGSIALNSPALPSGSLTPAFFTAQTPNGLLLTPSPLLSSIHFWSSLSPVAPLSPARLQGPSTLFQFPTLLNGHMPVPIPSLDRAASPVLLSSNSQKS
In short, it runs like this: as §1

For the next test, the target named is T7, FEV (Homo sapiens, UniProt Q99581 1-238).
T7 sequence: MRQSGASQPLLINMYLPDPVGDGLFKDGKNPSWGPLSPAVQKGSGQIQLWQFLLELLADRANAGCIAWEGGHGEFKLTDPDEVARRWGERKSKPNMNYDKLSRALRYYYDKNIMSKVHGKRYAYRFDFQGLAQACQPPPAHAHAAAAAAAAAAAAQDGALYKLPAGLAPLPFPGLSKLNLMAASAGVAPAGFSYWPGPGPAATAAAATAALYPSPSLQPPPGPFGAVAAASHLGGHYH
In short, it runs like this: as §1

Another test concerns the target ETV5 (Homo sapiens, UniProt P41161 1-510). In short, it runs like this: as §1
The next test has as its target T8, SPIC (Homo sapiens, UniProt Q8N5J4 1-248).
T8 sequence: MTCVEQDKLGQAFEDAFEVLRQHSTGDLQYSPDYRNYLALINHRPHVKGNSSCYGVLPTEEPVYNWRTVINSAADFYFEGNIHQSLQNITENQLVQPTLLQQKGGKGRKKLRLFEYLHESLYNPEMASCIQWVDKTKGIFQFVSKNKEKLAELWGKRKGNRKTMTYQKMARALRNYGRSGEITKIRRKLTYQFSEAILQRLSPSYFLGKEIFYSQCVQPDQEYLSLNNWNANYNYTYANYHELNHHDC
In short, it runs like this:
as §1

A further test concerns the target ELF4 (Homo sapiens, UniProt Q99607 1-663). In short, it runs like this:
as §1

The target of another test is T9, ELK4 (Homo sapiens, UniProt P28324-2 1-405).
T9 sequence: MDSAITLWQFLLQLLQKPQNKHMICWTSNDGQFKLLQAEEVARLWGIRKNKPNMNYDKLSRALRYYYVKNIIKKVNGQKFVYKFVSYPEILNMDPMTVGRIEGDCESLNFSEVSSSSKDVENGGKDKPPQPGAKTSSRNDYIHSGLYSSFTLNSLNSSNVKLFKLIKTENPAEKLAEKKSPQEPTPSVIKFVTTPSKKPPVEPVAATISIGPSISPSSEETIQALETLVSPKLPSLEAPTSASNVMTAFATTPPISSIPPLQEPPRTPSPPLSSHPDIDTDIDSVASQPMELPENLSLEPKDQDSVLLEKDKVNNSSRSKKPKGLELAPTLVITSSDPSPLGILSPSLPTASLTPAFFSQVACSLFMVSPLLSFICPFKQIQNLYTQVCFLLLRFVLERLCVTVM
In short, it runs like this:
as §1

The target of another test is T10, ETV2 (Homo sapiens, UniProt O00321 1-342).
T10 sequence: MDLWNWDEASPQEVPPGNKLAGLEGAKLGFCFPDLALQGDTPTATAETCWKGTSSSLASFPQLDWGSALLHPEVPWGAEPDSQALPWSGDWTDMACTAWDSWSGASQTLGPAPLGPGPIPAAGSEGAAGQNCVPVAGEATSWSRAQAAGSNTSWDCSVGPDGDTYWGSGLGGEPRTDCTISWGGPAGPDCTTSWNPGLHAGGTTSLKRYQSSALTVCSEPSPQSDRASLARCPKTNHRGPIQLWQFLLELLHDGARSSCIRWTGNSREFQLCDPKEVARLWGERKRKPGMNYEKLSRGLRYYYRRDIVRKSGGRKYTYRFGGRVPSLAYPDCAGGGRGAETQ
The gist of the method: as §1

The target in another test is T11, ELF3 (Homo sapiens, UniProt P78545 1-371).
T11 sequence: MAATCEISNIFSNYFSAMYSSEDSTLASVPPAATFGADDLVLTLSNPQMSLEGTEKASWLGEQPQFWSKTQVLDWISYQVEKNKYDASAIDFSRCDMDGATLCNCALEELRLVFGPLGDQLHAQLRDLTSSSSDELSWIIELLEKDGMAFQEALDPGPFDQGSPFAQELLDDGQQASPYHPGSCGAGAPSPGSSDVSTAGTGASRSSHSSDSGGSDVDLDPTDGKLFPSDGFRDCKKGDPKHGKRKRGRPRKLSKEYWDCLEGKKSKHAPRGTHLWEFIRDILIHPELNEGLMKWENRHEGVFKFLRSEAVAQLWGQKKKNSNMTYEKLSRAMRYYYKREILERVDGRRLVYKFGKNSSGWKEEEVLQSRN
The gist of the method:
as §1

The target in the next test is ETV1 (Homo sapiens, UniProt P50549 1-477). The gist of the method: as §1
Sequence of ETV1 (P50549 whole entry): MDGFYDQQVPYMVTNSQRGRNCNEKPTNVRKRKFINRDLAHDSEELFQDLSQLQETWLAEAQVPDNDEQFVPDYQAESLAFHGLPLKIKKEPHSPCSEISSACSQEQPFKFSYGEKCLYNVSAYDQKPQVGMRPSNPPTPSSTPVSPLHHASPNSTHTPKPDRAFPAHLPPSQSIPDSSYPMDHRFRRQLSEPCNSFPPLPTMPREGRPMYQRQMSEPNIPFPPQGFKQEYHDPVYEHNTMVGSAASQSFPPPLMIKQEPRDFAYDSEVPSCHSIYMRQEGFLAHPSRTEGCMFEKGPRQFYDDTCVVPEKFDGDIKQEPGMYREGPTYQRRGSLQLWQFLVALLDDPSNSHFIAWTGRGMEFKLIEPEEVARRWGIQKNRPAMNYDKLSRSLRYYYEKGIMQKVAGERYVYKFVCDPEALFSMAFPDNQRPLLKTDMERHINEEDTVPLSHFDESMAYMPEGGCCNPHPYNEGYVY

Sequence of SPIB (Q01892 whole entry): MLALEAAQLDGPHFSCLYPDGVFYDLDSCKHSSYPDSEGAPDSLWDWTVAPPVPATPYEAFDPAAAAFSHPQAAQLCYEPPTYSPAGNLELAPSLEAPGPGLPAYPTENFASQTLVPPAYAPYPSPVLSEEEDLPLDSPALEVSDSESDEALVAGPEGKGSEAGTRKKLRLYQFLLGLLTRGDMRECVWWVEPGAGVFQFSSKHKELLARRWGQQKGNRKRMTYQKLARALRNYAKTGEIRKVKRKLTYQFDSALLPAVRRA
Sequence of ETV5 (P41161 whole entry): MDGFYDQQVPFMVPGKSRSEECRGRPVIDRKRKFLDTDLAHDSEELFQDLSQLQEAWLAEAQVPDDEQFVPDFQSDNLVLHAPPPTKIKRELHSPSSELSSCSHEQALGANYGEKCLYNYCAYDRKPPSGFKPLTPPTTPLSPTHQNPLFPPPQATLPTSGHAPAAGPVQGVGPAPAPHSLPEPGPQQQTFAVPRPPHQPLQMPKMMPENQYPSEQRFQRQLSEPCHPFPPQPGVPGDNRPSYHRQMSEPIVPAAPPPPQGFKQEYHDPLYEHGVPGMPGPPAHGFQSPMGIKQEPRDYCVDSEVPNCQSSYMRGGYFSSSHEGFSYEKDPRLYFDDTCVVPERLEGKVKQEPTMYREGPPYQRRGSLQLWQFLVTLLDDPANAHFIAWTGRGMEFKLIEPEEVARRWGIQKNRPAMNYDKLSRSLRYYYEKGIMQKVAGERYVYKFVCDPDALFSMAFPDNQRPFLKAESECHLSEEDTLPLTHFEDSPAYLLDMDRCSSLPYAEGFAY
Sequence of ELF4 (Q99607 whole entry): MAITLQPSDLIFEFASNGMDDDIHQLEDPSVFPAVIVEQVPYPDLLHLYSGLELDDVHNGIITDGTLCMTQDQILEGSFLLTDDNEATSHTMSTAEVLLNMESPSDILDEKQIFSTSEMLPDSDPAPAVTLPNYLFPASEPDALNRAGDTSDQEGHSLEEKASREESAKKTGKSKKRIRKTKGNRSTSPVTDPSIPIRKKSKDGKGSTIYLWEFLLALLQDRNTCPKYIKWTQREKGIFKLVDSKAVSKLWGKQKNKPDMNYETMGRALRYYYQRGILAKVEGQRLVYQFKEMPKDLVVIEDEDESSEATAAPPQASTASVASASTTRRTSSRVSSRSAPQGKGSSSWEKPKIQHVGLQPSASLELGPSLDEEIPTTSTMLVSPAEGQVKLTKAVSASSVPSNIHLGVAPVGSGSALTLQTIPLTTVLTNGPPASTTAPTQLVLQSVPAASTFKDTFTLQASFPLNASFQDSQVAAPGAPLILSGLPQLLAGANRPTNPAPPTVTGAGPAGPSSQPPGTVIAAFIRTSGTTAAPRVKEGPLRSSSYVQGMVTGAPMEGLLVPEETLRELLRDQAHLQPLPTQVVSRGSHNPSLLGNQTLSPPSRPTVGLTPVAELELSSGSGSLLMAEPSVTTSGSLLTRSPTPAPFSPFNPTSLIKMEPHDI
Sequence of ELF1 (P32519 whole entry): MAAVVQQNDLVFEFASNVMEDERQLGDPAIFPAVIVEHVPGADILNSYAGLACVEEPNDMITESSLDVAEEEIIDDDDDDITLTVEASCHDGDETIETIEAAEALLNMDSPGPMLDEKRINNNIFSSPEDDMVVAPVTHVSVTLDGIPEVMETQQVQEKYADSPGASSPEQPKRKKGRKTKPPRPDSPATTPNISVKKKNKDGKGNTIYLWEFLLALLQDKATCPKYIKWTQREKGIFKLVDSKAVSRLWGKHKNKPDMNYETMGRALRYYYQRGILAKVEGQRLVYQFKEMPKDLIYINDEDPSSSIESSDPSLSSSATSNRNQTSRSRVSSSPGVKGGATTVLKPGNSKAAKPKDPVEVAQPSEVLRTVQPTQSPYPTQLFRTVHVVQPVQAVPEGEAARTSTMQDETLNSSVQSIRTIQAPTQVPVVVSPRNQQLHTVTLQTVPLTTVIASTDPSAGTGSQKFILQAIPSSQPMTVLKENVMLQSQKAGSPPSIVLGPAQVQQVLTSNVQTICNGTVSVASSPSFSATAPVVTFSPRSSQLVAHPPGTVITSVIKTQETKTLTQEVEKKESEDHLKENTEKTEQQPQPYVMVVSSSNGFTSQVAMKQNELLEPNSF

On to CACCAA, for which the binding signal is 1.02 fold enrichment (6-mer frequency, TF over GST control) with FLI1; 1.16 fold enrichment (6-mer frequency, TF over GST control) in the test with ELK1; 1.03 fold enrichment (6-mer frequency, TF over GST control) in the test with GABPA; 1.07 fold enrichment (6-mer frequency, TF over GST control) with ERG; 1.12 fold enrichment (6-mer frequency, TF over GST control) with ELF1; 1.06 fold enrichment (6-mer frequency, TF over GST control) with EHF. The binding signal with SPI1 was 1.07 fold enrichment (6-mer frequency, TF over GST control); with SPIB it was 1.04 fold enrichment (6-mer frequency, TF over GST control); with ELK3 it was 1.15 fold enrichment (6-mer frequency, TF over GST control); in the test with FEV, 1.12 fold enrichment (6-mer frequency, TF over GST control); in the test with ETV5, 1.1 fold enrichment (6-mer frequency, TF over GST control); with SPIC, 1.12 fold enrichment (6-mer frequency, TF over GST control). Also, the binding signal in the test with ELF4 is 1.12 fold enrichment (6-mer frequency, TF over GST control); in the test with ELK4 it was 1.13 fold enrichment (6-mer frequency, TF over GST control); with ETV2, 1.12 fold enrichment (6-mer frequency, TF over GST control); in the test with ELF3 it was 1.1 fold enrichment (6-mer frequency, TF over GST control); with ETV1 it was 1.01 fold enrichment (6-mer frequency, TF over GST control).
Consider CGTAAC, for which the binding signal in the test with FLI1 was 1.19 fold enrichment (6-mer frequency, TF over GST control); with ELK1, 1.12 fold enrichment (6-mer frequency, TF over GST control); with GABPA, 1.17 fold enrichment (6-mer frequency, TF over GST control); with ERG it was 1.07 fold enrichment (6-mer frequency, TF over GST control); with ELF1, 1.11 fold enrichment (6-mer frequency, TF over GST control); in the test with EHF it was 1.16 fold enrichment (6-mer frequency, TF over GST control). Also, the binding signal was 1.08 fold enrichment (6-mer frequency, TF over GST control) in the test with SPI1; 1.16 fold enrichment (6-mer frequency, TF over GST control) in the test with SPIB; 1.07 fold enrichment (6-mer frequency, TF over GST control) with ELK3; 1.09 fold enrichment (6-mer frequency, TF over GST control) with FEV; 1.1 fold enrichment (6-mer frequency, TF over GST control) with ETV5; 1.27 fold enrichment (6-mer frequency, TF over GST control) in the test with SPIC. Besides, the binding signal is 1.23 fold enrichment (6-mer frequency, TF over GST control) with ELF4; 1.13 fold enrichment (6-mer frequency, TF over GST control) with ELK4; 1.12 fold enrichment (6-mer frequency, TF over GST control) in the test with ETV2; 1.18 fold enrichment (6-mer frequency, TF over GST control) with ELF3; 1.13 fold enrichment (6-mer frequency, TF over GST control) with ETV1.
